Assay [1] is described as follows: qHTS assay to identify small molecule agonists of the estrogen receptor alpha (ER-alpha) signaling pathway in the presence of an antagonist - cell viability counter screen (AID 1259386).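 Also: series mostly up to about 92 µM; cells exposed to compounds for 22 h at 37 °C before the viability read; nearly all actives have a fitted effect of over 30% in size.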 The procedure, abridged:
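VM7Luc4E2, stripped-serum pre-culture 5 d; 24hr plating; +ICI-182,780 10.0nM final; cpds 15 conc, 22hr, 37C/5% CO2; CellTiter-Fluor added at 21hr, fluorescence 1hr later.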
(qHTS replaces the single test concentration by a dilution series.)

The target in assay [2] is Progesterone receptor (Homo sapiens) (UniProt P06401). Description: qHTS assay to identify small molecule agonists of the progesterone receptor (PR) signaling pathway (AID 1346784; calls by dose curve; also: nearly all actives have a fitted effect of over 30% in size). A digest of the protocol: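 Agonist qHTS: compounds pinned onto 3,000 PR-UAS-bla HEK 293T cells per well in charcoal-stripped serum medium, 16hr at 37C, then beta-lactamase activity measured by LiveBLAzer FRET fluorescence after 2 hours at room temperature.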

Assay [3] has the same target. Description: qHTS assay to identify small molecule antagonists of the progesterone receptor (PR) signaling pathway (AID 1346795; active = well fitted inhibition curve with a large enough effect in the signal ratio in the repeat runs, not every such curve was filed as active; the % refers to the signal ratio; also: potency is read from the fitted curve at half-maximal effect). The procedure, abridged:
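Antagonist mode with agonist R5020 at 1 nM final and 16 hr incubation at 37C. Reporter was beta-lactamase driven by UAS in HEK293T (PR-UAS-bla), 2% charcoal-stripped serum; signal from LiveBLAzer FRET substrate, 2 hr at room temperature.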

Assay [4] can be described thus: qHTS assay to identify small molecule antagonists of the progesterone receptor (PR) signaling pathway - cell viability counter screen (AID 1346798). Also: series mostly up to about 92 µM; nearly all actives have a fitted effect of over 50% in size. A digest of the protocol:
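Cytotoxicity read as CellTiter-Glo luminescence (30 min, room temperature) in the same wells as the beta-lactamase readout. HEK293T PR-UAS-bla cells in charcoal-stripped 2% FBS received compound and R5020, then 16 h at 37C, 5% CO2.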

Assay [5] in a line: qHTS assay to identify small molecule antagonists of the TGF-beta/Smad signaling pathway - cell viability counter screen (AID 1346824). Also: nearly all actives have a fitted effect of over 50% in size. A digest of the protocol: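 Cytotoxicity counter-screen run in the same wells as the beta-lactamase Smad reporter read: CellTiter-Glo luminescence after 30 min at room temperature. HEK 293T SBE-bla cells had 5 hr compound exposure at 37 C with TGF-beta1 (0.25 ng/mL stock).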

Assay [6] can be described thus: qHTS assay to identify small molecule agonists of the TGF-beta/Smad signaling pathway - cell viability counter screen (AID 1346829). Also: top concentration of the series differs between compounds; nearly all actives have a fitted effect of over 45% in size. The procedure, abridged: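 Luminescence from CellTiter-Glo, read after a 30 min room-temperature incubation, gives cell viability of SBE-bla HEK 293T cells treated 5 hr with compounds at 37 C.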
Assay [7] can be described thus: qHTS assay to identify small molecule agonists of the TGF-beta/Smad signaling pathway (AID 1346859; active = well fitted activation curve with a large enough effect in the signal ratio in the repeat runs, not every such curve was filed as active; the % refers to the signal ratio; also: series mostly up to about 77 µM). The procedure, abridged:
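Fluorescence (ex 405 nm; em 460 and 530 nm) was read 2 h after LiveBLAzer FRET substrate at RT. The preceding compound treatment of overnight-plated SBE-bla HEK293T cells lasted 5 h at 37 C.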

Assay [8] deals with Thyrotropin-releasing hormone receptor (Homo sapiens) (UniProt P34981). Description: qHTS assay to identify small molecule antagonists of the thyrotropin-releasing hormone receptor (TRHR) signaling pathway (AID 1346877; active = well fitted inhibition curve with a large enough effect in the repeat runs, not every such curve was filed as active; also: series mostly up to about 51 µM). The procedure, abridged:
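Intracellular calcium fluorescence, read kinetically every second over 3 min, reports TRH-evoked signalling in HEK293 cells carrying TRHR. Test compounds were added 5 min ahead of a 1 nM TRH challenge.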

Assay [9] shares this target. Description: qHTS assay to identify small molecule agonists of the thyrotropin-releasing hormone receptor (TRHR) signaling pathway (AID 1346891; calls by dose curve; also: series mostly up to about 58 µM). A digest of the protocol:
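Agonist-mode intracellular calcium readout: kinetic fluorescence over 3 min at 1 s intervals after compound addition to TRHR-HEK293 cells (18 h seeded, 2 h dye-loaded at 37 C). Fifteen concentrations, triplicates.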

Assay [10] in a line: Caspase-3/7 induction in HepG2 cells by small molecules, qHTS assay (AID 1346978). Also: nearly all actives have a fitted effect of over 15% in size. Also: potency is read from the fitted curve at half-maximal effect. The procedure, abridged: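 Caspase-3/7 induction was measured by Caspase-Glo 3/7 luminescence (30 min, room temperature) after a 17 hr compound exposure of wild-type HepG2 cells seeded at 2,000 per well and pre-incubated 5 hr.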
Assay [11] can be described thus: Caspase-3/7 induction in CHO-K1 cells by small molecules, qHTS cell viability counter screen (AID 1346979). Also: nearly all actives have a fitted effect of over 35% in size. Also: potency is read from the fitted curve at half-maximal effect. The procedure, abridged: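 Cytotoxicity counter screen: CellTiter-Fluor added to compound-treated wild-type CHO-K1 cells at 16 h (37C, 5% CO2), fluorescence measured 1 h later; same wells as caspase-3/7 measurement.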
Assay [12] in a line: Caspase-3/7 induction in CHO-K1 cells by small molecules, qHTS assay (AID 1346980). Also: nearly all actives have a fitted effect of over 15% in size. A digest of the protocol:
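Luminescent Caspase-Glo 3/7 read (30min, room temperature) quantified apoptosis induction. Cells were wild-type CHO-K1, treated with compound for 17hr at 37 C and 5% CO2.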

Assay [13] is described as follows: Caspase-3/7 induction in HepG2 cells by small molecules, qHTS cell viability counter screen (AID 1346981). Also: series mostly up to about 92 µM; nearly all actives have a fitted effect of over 30% in size. The procedure, abridged: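 HepG2, WT, 2,000 cells/well; 5 hr pre-incubation 37 C/5% CO2; compound pin-transferred from DMSO; 16 hr exposure; CellTiter-Fluor, 1 hr; fluorescence read.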
For assay [14], the target named is Acetylcholinesterase (Homo sapiens) (UniProt P22303). Description: Acetylcholinesterase (AChE) small molecule antagonists: colormetric cell-based qHTS assay (AID 1347395; calls by dose curve; also: nearly all actives have a fitted effect of over 30% in size). A digest of the protocol: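 Colorimetric readout: DTNB quantifies thiocholine from acetylthiocholine hydrolysed by endogenous AChE of SH-SY5Y cells (2,000/well, plated overnight). Compound pretreatment 30 min, substrate incubation 90 min, both 37 C.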

A short description of assay [15]: qHTS assay to identify small molecule agonists of the progesterone receptor (PR) signaling pathway - cell viability counter screen (AID 1346799; calls by dose curve; also: nearly all actives have a fitted effect of over 45% in size). The procedure, abridged: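 Cytotoxicity measured by CellTiter-Glo luminescence (30 min, RT) in the same wells as the PR beta-lactamase agonist read. Those HEK293T cells had 16 h compound treatment at 37 C in 2% charcoal-stripped FBS medium.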

The nature of assay [16]: Human pregnane X receptor (PXR) small molecule agonists, qHTS cell viability counter screen (AID 1346977). Also: nearly all actives have a fitted effect of over 50% in size. A digest of the protocol: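 Same-well viability read: CellTiter-Fluor added after 23 hr compound exposure, fluorescence measured 1 hr later. Cells were PXR-Luc HepG2 seeded at 2,000/well in 5% charcoal-stripped FBS medium, rested 5 hr before dosing at 37 C.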
Assay [17] has as its target Nuclear receptor subfamily 1 group I member 2 (Homo sapiens) (UniProt O75469). Description: Human pregnane X receptor (PXR) small molecule agonists, qHTS assay (AID 1346982). Also: nearly all actives have a fitted effect of over 35% in size. Also: potency is read from the fitted curve at half-maximal effect. A digest of the protocol:
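Luciferase signal from ONE-Glo (30 min, room temperature) measured activation of hPXR-driven CYP3A4 reporter expression in PXR-Luc HepG2 cells treated with compounds for 24 hr at 37 C.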

Assay [18] addresses Nuclear receptor subfamily 1 group I member 2 (Rattus norvegicus) (UniProt Q9R1A7). Description: Rat pregnane X receptor (rPXR) activation by small molecules, qHTS assay (AID 1346983). Also: nearly all actives have a fitted effect of over 20% in size. To be noted: rPXR luciferase reporter cells, One-Glo luminescence, 24 h; max activation: hits give high values. A digest of the protocol:
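Luminescent readout (One-Glo luciferase, 30 min room temperature) followed 24 hr compound treatment at 37 C of rPXR cells plated 2,000 per well and preincubated 5hr; qHTS format with compounds delivered in DMSO.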

The target of assay [19] is Nuclear receptor subfamily 1 group I member 2 (Homo sapiens) (UniProt O75469). Description: CYP3A4 induction through human pregnane X receptor (PXR) by small molecules, qHTS assay (AID 1346984). Also: nearly all actives have a fitted effect of over 40% in size. A digest of the protocol: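 Luminescence readout: luciferase signal after One-Glo (30 min, room temperature), following 3 h at 37C with 3uM final Luciferin-IPA P450 substrate. Cells were DPX-2 (HepG2, PXR/CYP3A4-luc co-transfected) dosed for 24 h.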

A number with no mark means an inactive call. Records with an inconclusive call do not appear. Active and inactive are the calls of the source. Unless noted, calls follow the shape of the dose curve; as a rule, active = well fitted curve in the direction sought with a large enough effect in the repeat runs; inconclusive = weak or mixed curves; inactive = no such curve, though single readings can be large; an effect the other way counts as inactive or inconclusive.
% is scaled to controls: 0 for no effect and ±100 for the full control effect.

Acetylcholinesterase (Homo sapiens), sequence (P22303 whole entry, looked up): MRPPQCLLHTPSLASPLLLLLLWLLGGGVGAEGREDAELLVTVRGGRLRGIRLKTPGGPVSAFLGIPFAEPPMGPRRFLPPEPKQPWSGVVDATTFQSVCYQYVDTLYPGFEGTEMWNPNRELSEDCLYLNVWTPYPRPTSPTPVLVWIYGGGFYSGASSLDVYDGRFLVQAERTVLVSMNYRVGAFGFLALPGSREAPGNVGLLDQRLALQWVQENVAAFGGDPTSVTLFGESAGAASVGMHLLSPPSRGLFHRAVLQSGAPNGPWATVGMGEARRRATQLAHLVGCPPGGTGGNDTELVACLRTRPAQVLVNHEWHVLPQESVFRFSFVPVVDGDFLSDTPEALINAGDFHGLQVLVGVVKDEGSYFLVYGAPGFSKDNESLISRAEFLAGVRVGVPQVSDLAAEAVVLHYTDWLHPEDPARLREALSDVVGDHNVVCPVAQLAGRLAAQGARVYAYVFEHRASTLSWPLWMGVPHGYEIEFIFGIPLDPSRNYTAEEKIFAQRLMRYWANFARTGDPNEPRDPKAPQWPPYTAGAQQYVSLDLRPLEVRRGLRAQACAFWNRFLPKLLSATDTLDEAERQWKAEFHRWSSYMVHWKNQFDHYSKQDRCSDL
Thyrotropin-releasing hormone receptor (Homo sapiens), sequence (P34981 whole entry, looked up): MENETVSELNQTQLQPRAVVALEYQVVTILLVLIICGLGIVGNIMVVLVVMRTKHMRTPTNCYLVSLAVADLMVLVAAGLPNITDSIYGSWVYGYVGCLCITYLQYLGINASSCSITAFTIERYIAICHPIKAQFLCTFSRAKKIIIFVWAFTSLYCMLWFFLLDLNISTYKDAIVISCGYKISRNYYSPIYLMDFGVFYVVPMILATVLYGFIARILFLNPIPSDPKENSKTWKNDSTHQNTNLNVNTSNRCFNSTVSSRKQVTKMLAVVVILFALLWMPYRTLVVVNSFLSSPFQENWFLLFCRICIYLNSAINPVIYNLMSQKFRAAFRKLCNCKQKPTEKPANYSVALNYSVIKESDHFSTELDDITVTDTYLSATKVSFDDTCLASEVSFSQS
Progesterone receptor (Homo sapiens), sequence (P06401 whole entry, looked up): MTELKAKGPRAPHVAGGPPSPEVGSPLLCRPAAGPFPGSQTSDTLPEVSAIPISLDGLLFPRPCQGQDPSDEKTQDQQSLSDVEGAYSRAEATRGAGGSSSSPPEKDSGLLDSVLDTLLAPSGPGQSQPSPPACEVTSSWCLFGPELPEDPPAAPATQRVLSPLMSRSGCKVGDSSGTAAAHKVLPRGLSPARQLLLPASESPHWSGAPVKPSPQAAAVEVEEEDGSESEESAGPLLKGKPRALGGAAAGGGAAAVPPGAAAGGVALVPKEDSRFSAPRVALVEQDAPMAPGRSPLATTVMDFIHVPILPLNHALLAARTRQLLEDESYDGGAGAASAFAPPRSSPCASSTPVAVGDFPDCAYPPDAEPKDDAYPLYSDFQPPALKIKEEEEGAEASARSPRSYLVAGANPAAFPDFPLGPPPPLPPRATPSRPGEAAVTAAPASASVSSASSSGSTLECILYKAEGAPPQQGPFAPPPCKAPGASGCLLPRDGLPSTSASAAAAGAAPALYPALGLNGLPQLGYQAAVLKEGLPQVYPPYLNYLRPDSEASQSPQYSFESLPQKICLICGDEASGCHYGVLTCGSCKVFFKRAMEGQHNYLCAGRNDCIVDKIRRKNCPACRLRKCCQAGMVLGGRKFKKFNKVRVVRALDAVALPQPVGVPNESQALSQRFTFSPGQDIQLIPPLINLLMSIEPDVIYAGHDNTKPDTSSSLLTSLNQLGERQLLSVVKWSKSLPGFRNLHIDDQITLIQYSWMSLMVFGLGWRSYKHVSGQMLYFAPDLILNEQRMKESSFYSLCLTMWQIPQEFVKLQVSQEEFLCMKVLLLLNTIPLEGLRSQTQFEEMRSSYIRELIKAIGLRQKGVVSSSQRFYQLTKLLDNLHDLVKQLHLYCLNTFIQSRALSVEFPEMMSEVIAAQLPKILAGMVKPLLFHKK
Nuclear receptor subfamily 1 group I member 2 (Homo sapiens), sequence (O75469 whole entry, looked up): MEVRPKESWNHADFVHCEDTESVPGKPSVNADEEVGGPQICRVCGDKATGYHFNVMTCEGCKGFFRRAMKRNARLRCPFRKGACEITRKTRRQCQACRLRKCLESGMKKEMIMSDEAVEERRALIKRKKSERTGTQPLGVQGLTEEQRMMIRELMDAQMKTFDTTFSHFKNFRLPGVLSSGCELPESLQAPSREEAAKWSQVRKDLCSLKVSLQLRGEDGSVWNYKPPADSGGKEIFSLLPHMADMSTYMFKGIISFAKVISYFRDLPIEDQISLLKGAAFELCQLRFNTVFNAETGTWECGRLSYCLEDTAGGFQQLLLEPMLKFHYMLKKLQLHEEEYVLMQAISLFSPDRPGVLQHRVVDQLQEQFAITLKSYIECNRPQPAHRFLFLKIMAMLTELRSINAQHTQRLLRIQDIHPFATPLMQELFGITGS
Nuclear receptor subfamily 1 group I member 2 (Rattus norvegicus), sequence (Q9R1A7 whole entry, looked up): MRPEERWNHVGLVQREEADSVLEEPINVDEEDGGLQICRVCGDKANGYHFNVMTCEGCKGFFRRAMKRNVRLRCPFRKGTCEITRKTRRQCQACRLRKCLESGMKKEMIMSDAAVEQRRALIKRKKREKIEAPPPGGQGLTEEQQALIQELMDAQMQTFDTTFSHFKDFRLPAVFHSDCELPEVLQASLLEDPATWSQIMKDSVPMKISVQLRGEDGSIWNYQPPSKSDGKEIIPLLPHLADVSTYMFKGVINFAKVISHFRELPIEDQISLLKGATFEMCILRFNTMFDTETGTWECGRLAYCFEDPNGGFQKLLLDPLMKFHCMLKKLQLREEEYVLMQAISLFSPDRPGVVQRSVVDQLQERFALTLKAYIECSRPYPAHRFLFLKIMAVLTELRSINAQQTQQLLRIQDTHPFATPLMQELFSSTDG

Consider `CN1C2CCC(C)(C)C1CC(OC(=O)C(O)(c1cccs1)c1cccs1)C2` (stereo not drawn), for which the Potency result in assay [1], in [2], in assay [3], in assay [4], in assay [5] and in assay [6] was “inactive” each time. Besides, the Potency entry in [8], in [9], in [10], in assay [11], in assay [12] and in assay [13] was “inactive” throughout. In assay [14], the Potency entry was “inactive”. The molecule was called inactive in assay [7].

Turning to `O=S1(=O)OCC2C(CO1)C1(Cl)C(Cl)=C(Cl)C2(Cl)C1(Cl)Cl` (stereo not drawn), the Potency result in assay [1], in assay [2], in [4], in assay [15], in assay [5] and in [8] was “inactive” in each case. Besides, the Potency entry in assay [9], in assay [16], in assay [10], in assay [12], in assay [13] and in [14] was “inactive” in each case. Moreover, the Potency in [11] was 48.6 µM (active); in assay [17], 21.7 µM (active).

As to `CCn1cc[n+](C)c1` (tested in a mixture with another compound), the Potency entry in assay [1], in [2], in [3], in assay [15], in assay [5] and in assay [6] was “inactive” each time. For the same molecule, the Potency entry in assay [16], in assay [10], in assay [12], in assay [13] and in assay [17] was “inactive” in each case.

For the molecule `CNN`, the Potency entry in assay [1], in assay [2], in [3], in [4], in assay [15] and in assay [5] was “inactive” each time. The Potency entry in assay [16], in assay [10], in assay [11], in [12], in assay [13] and in assay [14] was “inactive” throughout. Besides, the outcome in [7] was inactive.

As for `CC(C)NCC(O)c1ccccc1Cl` (stereo not drawn), the Potency entry in assay [1], in assay [2], in assay [3], in assay [4], in assay [5] and in assay [6] was “inactive” in each case. The Potency result in [8], in [9], in assay [16], in assay [10], in [11] and in assay [12] was “inactive” throughout. The Potency result in [13], in assay [17], in assay [19] and in [14] was “inactive” in each case. In addition, in [7], the call was inactive. For the same molecule, the max activation in assay [18] was 1.03%.

For the molecule `Clc1ccc(C(c2ccc(Cl)cc2)C(Cl)Cl)cc1`, the Potency result in assay [1], in assay [2], in assay [4], in assay [5], in assay [10] and in assay [13] was “inactive” each time. Also, the Potency result in assay [14] was “inactive”. The results for the Potency in assay [3] and in assay [17] were 7.82 µM (active) and 19.6 µM (active), respectively. Further, the molecule was classed as inactive in [7].

For the molecule `CCc1cccc(C)c1N(C(=O)CCl)[C@@H](C)COC`, the Potency result in assay [1], in assay [2], in assay [4], in assay [15], in assay [5] and in assay [6] was “inactive” throughout. Further, the Potency result in assay [8], in [9], in assay [16], in assay [10], in assay [12] and in [13] was “inactive” throughout. In addition, in assay [14], the Potency result is “inactive”. Besides, the result in [7] was inactive. Further, in assay [17], the Potency is 7.7 µM (active).

For `CCNS(=O)(=O)C(F)(F)C(F)(F)C(F)(F)C(F)(F)C(F)(F)C(F)(F)C(F)(F)C(F)(F)F`, the Potency result in assay [1], in assay [2], in assay [5], in assay [6], in [8] and in [9] was “inactive” throughout. Besides, the Potency result in assay [16], in [10], in assay [11], in assay [12], in assay [13] and in assay [17] was “inactive” in each case. Besides, the Potency result in [14] is “inactive”. The Potency in assay [3] is 65.7 µM (active). In addition, the result in [7] was inactive.

On to `Cc1ccc2cc3c(ccc4ccccc43)c3c2c1CC3`, for which the Potency result in assay [1], in assay [2], in assay [4], in assay [15], in [5] and in assay [6] was “inactive” each time. For the same molecule, the Potency entry in [8], in assay [9], in assay [11], in assay [12] and in assay [14] was “inactive” throughout. In addition, the Potency in assay [10] and in assay [17] was 6.13 µM (active) throughout.
